# Source: PubChem BioAssay AID720697 (Broad Institute, 2013)
# Measured potencies and affinities stand elsewhere. Records with an inconclusive call do not appear. Activity calls are given as the source filed them.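 The calls were made as follows: active = signal loss with fitted half-maximal concentration at or below twice the top valid tested dose in every test run; inconclusive = runs disagree, flat 30 to 70% signal loss, or poor fit; inactive = all runs flat, opposite direction, or potency beyond limit.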
# Assay: general mammalian cell viability loss – inhibitor set, cherry-pick, set 2, cytotoxicity control for miR-122 modulator project, dose response (AID 720697);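 also: 0% = median of neutral control wells and -100% = MG132 positive control wells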
# Conditions: HEK293T viability, CellTiter-Glo luminescence, 48 h; series mostly up to 26 µM; activity change, negative = cytotoxicity: at the top concentration
row,Compound,"activity change, negative = cytotoxicity"
1,CO[C@@H]1CN(C)C(=O)c2ccc(NS(C)(=O)=O)cc2OC[C@H](C)N(C(=O)CN(C)C)C[C@@H]1C,-24.6% (inactive)
2,CCC(=O)Nc1ccc2c(c1)C(=O)N(C)[C@@H]1CC[C@H](CC(=O)NCCN3CCCCC3)O[C@H]1CO2,126% (inactive)
3,CCCNC(=O)Nc1ccc2c(c1)OC[C@H](C)N(CCC)C[C@H](C)[C@H](OC)CN(C)C2=O,31.9% (inactive)
4,C[C@@H]1CN([C@@H](C)CO)C(=O)Cc2cc(NC(=O)C3CCCCC3)ccc2O[C@H]1CN(C)Cc1ccc(-c2ccccc2)cc1,-20.5% [at 23.5 µM] (inactive)
5,CO[C@@H]1CN(C)C(=O)c2ccc(NC(=O)c3ccc(Oc4ccccc4)cc3)cc2OC[C@H](C)NC[C@H]1C,17.2% (inactive)
